Most compounds without a hit are left out; they make up all but 12% or so of the library.
Pf growth 96h = Primary qHTS for delayed death inhibitors of the malarial parasite plastid, 96 hour incubation; P. falciparum luciferase reporter growth, 96 h; 320,000 compounds, 6.9% hits; Potency, µM (top dose mostly 28.7 µM), for inactives: at the top dose activity change, negative = inhibition, actives largely listed as inhibitors; note: % is set by controls: 0 for no effect and ±100 for the full control effect
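P. falciparum expressing integrated firefly luciferase, in erythrocytes at 2% hematocrit, 0.05% parasitemia, incubated with compounds 96 h at 37 C, 5% CO2. Growth inhibition read as loss of luminescence; two-generation exposure targets delayed-death apicoplast inhibitors.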
HCV inhibitor = qHTS Assay for Inhibitors of Hepatitis C Virus (HCV); Huh7.5.1 HCVcc-Cre infection, luciferase reporter, 44 h; Potency, µM (doses to about 41.8 µM), for inactives: at the top dose activity change, negative = inhibition, usual class: inhibitors; 340,000 compounds, 3.4% hits; AID 651820, 2012; note: % is set by controls: 0 for no effect and ±100 for the full control effect
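Seed cells (1,000/well) for 4 h; treat with compound and infect with HCVcc-Cre, moi about 0.5. Incubate 44 h, then detect luciferase activity.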
NS1 function inh = qHTS Assay for Inhibitors of Influenza NS1 Protein Function | Potency, µM (series often up to 46.1 µM), without a hit: at the top dose activity, positive = more growth | 270,000 compounds, 0.4% hits; calls by dose curve; note: actives are rising curves; nearly all actives have a fitted effect of over 50% in size
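Compounds were scored for reversing the slow growth caused by influenza A NS1 in S. cerevisiae, measured by optical density at 600 nm. Assay medium contained 2% galactose at pH 6.0; NS1-free yeast of the same strain were the positive control.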
AMA1 RON2 block = qHTS for Inhibitors of AMA1-RON; Towards Development of Antimalarial Drug Lead: Primary Screen; Plasmodium falciparum AMA1 (3D7) - RON2 peptide interaction; AlphaScreen AMA1-biotinylated RON2 peptide binding; Potency, µM (top dose mostly 58.2 µM), inactives show at the top dose activity change, negative = inhibition, hits mostly inhibitors; 360,000 compounds, 0.2% hits; AID 720542, 2013;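 note: 0% = vehicle wells and -100% = peptide control; nearly all actives have a fitted effect of over 45% in size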
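AMA1 (3D7) with his tag at 25 nM final met compounds first, then biotinylated RON2 peptide at 25 nM; detection used donor plus acceptor beads, 10 µg/mL apiece, read by AlphaScreen after 30 min at room temperature.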
Pf growth 48h = Primary qHTS for delayed death inhibitors of the malarial parasite plastid, 48 hour incubation; AID 504832, 2011; P. falciparum luciferase growth in erythrocytes, 48 h; 310,000 compounds, 5.9% hits; Potency, µM (highest dose often 28.7 µM), inactives show top-dose activity change, negative = inhibition, hits mostly inhibitors; note: % is set by controls: 0 for no effect and ±100 for the full control effect
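Here the parasites carry a stable luciferase gene and grow inside erythrocytes in Albumax-based RPMI medium with compound for one erythrocytic cycle. Activity is scored as loss of luminescent signal.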
SARS PLpro yeast = qHTS of Yeast-based Assay for SARS-CoV PLP; S. cerevisiae expressing SARS-CoV PLpro, growth rescue; Potency, µM (top dose mostly 32.9 µM), without a hit: at the highest dose activity, positive = growth rescue, hits mostly activators; 330,000 compounds, 0.19% hits; AID 485353, 2010; calls by dose curve; note: 0% is about no effect; nearly all actives have a fitted effect of over 55% in size
* hit, by the source's call; ? = inconclusive; · = no result shown; [ ] = dose if it differs, or a comment. Unless noted, calls come from the whole dose curve; as a rule, active = well fitted curve in the direction sought with a large enough effect; inconclusive = small, poorly fitted or top-dose-only effect, or another doubt; inactive = no such curve, though single readings can be large; an effect the other way counts as inactive or inconclusive. Potency is the fitted concentration of half-maximal effect.

SMILES	Pf growth 96h	HCV inhibitor	NS1 function inh	AMA1 RON2 block	Pf growth 48h	SARS PLpro yeast
C[C@]12CC[C@H](O)C[C@H]1CC[C@@H]1[C@@H]2CC[C@]2(C)[C@@H](C3=CC(=O)OC3)CC[C@]12O	-1%	2µM*	·	-8%	-10%	·
CC1Nc2ccccc2C(=O)N1NC(=O)c1ccc(Br)cc1 (centres undefined)	8.3µM*	17%	·	-3%	29%	-2%
Cc1cc(C)c(NC(=O)CNC(=O)COC(=O)C2=COCCO2)c(C)c1	1%	?	·	-13%	21%	2%
COC(=O)c1sccc1NC(=S)N1CCN(C)CC1	?	?	·	-8%	?	2%
CCCCCNC(=O)C(c1ccnc2ccccc12)n1c(=O)c(-c2cc3ccccc3[nH]2)nc2ccccc21 (centres undefined)	·	·	·	30%	·	·
CN(C)c1ccc(CN(C(=O)C2COc3ccccc3O2)C2CCS(=O)(=O)C2)cc1 (centres undefined)	5.2µM*	·	19%	-4%	?	4%
COc1cccc(OC)c1OCCOc1ccc(C(=O)c2ccccc2)cc1	0.37µM*	?	-14%	8%	3%	5%
N#CC1(NC(=O)CSc2nc3ccc([N+](=O)[O-])cc3s2)CCCCC1	?	?	·	-22%	5.2µM*	2%
Cc1ccc([C@H]2C[C@@H](n3cc(C4CC4)nn3)[C@H](O)CN2C(=O)C2CCCCC2)cc1	·	·	·	-2%	·	·
C[n+]1ccccc1/C=C/c1ccc(F)c(F)c1	0%	7%	-13%	-5%	?	-4%
CN1CCN(c2ccc(F)cc2N)CC1	?	13%	·	-3%	23%	1%
O=C(c1ccccc1)N1CCN(c2ccc(NCc3ccc4c(c3)OCO4)cc2)CC1	?	11µM*	?	28µM*	22%	2%
Cc1nn(Cc2ccc(F)cc2)c(C)c1NC(=O)c1cc(-c2ccc3c(c2)OCO3)on1	?	?	-11%	0%	8%	7%
O=C(NC1CCN(Cc2ccc(Cl)cc2Cl)CC1)c1ccccc1	2.9µM*	?	2%	5%	-16%[0.00184 µM]	1%
COc1cccc(C(=O)C2CCCN(C3CCOCC3)C2)c1 (centres undefined)	2.3µM*	2%	0%	8%	-2%	0%
COc1ccc(N(CC(=O)N2CCN(Cc3ccccc3)CC2)S(C)(=O)=O)cc1	379%	15%	21%	-1%	-7%	5%
C[C@@H](C(=O)Nc1ccc2ccccc2c1)[C@H]1C[C@]1(C)[C@H](NC(=O)c1cnccn1)c1ccccc1	1.5µM*	?	1%	-3%	2.9µM*	-3%
COc1ccc(Cc2c3cc(OC)c(OC)cc3cc[n+]2C)cc1OC	8.3µM*	-9%	2%	4%	?	-1%
CC(C)(C)N(Cc1ccccc1)C(=O)CN1C(=O)NC2(CCCCCC2)C1=O	?	1%	·	-6%	?	3%
O=C(Nc1cc(Cl)cc(Cl)c1)C(c1ccccc1)N1CCCCC1 (centres undefined)	0%	17%	-18%	?	0%	-8%
CCn1cc(C(=O)O)c(=O)c2cc(F)c(N3CCN(C(=S)NC(=O)c4c(OC)cccc4OC)CC3)cc21	-2%	-28%	?	15%	?	1%
O=C(Nc1cccc(S(=O)(=O)N2CCCC2)c1)c1ccc(Cl)nc1	·	?	·	-8%	·	2%
CN(C1CCCCC1)S(=O)(=O)c1ccc(C(=O)O)cc1	12µM*	2%	-8%	0%	·	5%
O=C(O)c1cc(-c2ccc(-c3c(-c4ccc5c(c4)OCO5)noc3-c3ccsc3)cc2)nc2ccccc12	?	?	-3%	11%	2%	-2%
O=C(NC1CCN(Cc2ccccc2)CC1)c1ccccc1	-5%	-1%	7%	1%	13%[0.00184 µM]	-1%
SMILES	Pf growth 96h	HCV inhibitor	NS1 function inh	AMA1 RON2 block	Pf growth 48h	SARS PLpro yeast
COc1ccc(-n2c(=S)[nH]c3c(sc(=S)n3-c3ccccc3)c2=O)c(OC)c1	-24%	20%	·	5%	10%	6%
COCc1cc(C)nc(SCc2ccc(Cl)cc2)c1C#N	2%	-16%	-37%	42%	?	-7%
Cc1ccc(-c2csc(=Nc3cccnc3)n2CCCn2ccnc2)cc1C	3.7µM*	?	20%	1%[2.32 µM]	10µM*	6%
O=C(c1cccs1)N1CCC(c2nc3c(nnn3Cc3c(Cl)cccc3Cl)c(=O)[nH]2)CC1	?	3%	2%	2%	5.9µM*	1%
CCOC(=O)N1CCN(C(=O)C2CCN(Cc3cccc(OCc4ccccc4)c3)CC2)CC1	4.7µM*	-25%	-5%	-11%	5%	-12%
O=C(NCc1ccc(Cl)cc1)C1CCCN1C(=O)Nc1ccc(F)cc1 (centres undefined)	-20%	-10%	-2%	15%	1%	-4%
Cc1ccc(-c2csc(=Nc3cccnc3)n2CCCN2CCCC2=O)cc1C	12µM*	?	-31%	-1%[2.32 µM]	?	4%
CCc1nc2ccccc2c(NC(=O)CN2CCC(C)CC2)c1C	7.4µM*	8%	-6%	-25%	-7%	5%
Cc1ccc(NC(=O)Nc2ccc3c(c2)OCO3)nc1	10%	9%	6%	0%	46%	0%
O=C(Nc1cccc2ccccc12)c1ccc([N+](=O)[O-])o1	5.2µM*	?	-142%	-1%	?	-31%
CCOC(=O)C1=C(C)NC(SCC(=O)Nc2cc(C)on2)=C(C#N)C1c1cccs1 (centres undefined)	?	10µM*	0%	-3%	10µM*	-3%
COc1ccccc1CNC(=O)CCNS(=O)(=O)/C=C/c1ccc(C)cc1	·	-2%	·	-8%	·	1%
COc1ccc(O)c(CN2CCC(n3nccc3NC(=O)C3CCCC3)CC2)c1	?	-18%	6%	8%	13µM*	2%
Cc1ccn2c(Nc3ccccc3)c(-c3ccccn3)nc2c1	139%	8.9µM*	·	40%	2.1µM*	19%
O=C(NCC(=O)N1CCN(S(=O)(=O)c2ccccc2)CC1)c1ccc(Br)o1	3%	0%	·	-10%	3%	-4%
O=C(OCc1ccccc1)N1CCC2CC1c1cc(/C=C/CCCSc3ncccn3)ccc12 (centres undefined)	·	·	·	-5%	·	·
